# Like-named read-outs stand apart in the source and are kept apart here.
# Assays:
# Parameters in all cases: species or system human, MV4-11 + K-562 + COLO205 + SK-N-BE2 + OVCAR-8
# [1] = test system: EPHA5; conditions: read-out: apparent Kd; compound concentrations:100 nM and 1000 nM (sheet 'Samples'); n = 1
# [2] = test system: EPHB2; conditions: read-out: apparent Kd, n = 1
# [3] = test system: EPHB4; conditions: read-out: apparent Kd; compound concentrations:100 nM and 1000 nM (sheet 'Samples'); n = 1
# [4] = test system: ERCC2; conditions: read-out: apparent Kd, n = 1
# [5] = test system: EPHA2; conditions: read-out: apparent Kd, n = 1
# [6] = test system: MAPKAPK2; conditions: read-out: apparent Kd, n = 1
# [7] = test system: BUB1; conditions: read-out: apparent Kd, n = 1
# [8] = test system: TAOK1; conditions: read-out: apparent Kd; compound concentrations:100 nM and 1000 nM (sheet 'Samples'); n = 1
# [9] = test system: CSNK1D; conditions: read-out: apparent Kd; compound concentrations:100 nM and 1000 nM (sheet 'Samples'); n = 1
# [10] = test system: NQO2; conditions: read-out: apparent Kd, n = 1
# [11] = test system: NLK; conditions: read-out: apparent Kd; compound concentrations:100 nM and 1000 nM (sheet 'Samples'); n = 1
# [12] = test system: T1, DJA1; conditions: read-out: apparent Kd, n = 1
# T1 construct: gene DNAJA1
# [13] = test system: PIK3CD; conditions: read-out: apparent Kd, n = 1
# [14] = test system: NQO1; conditions: read-out: apparent Kd; compound concentrations:100 nM and 1000 nM (sheet 'Samples'); n = 1
# [15] = test system: MAP2K2; conditions: read-out: apparent Kd; compound concentrations: 100 nM and 1000 nM (sheet 'Samples'), CATDS: 3.1784212717953002E-2; n = 1
# [16] = test system: MAP4K5; conditions: read-out: apparent Kd, n = 1
# [17] = test system: PDXK; conditions: read-out: apparent Kd, n = 1
# [18] = test system: PDGFRB; conditions: read-out: apparent Kd; compound concentrations:100 nM and 1000 nM (sheet 'Samples'); n = 1
# [19] = test system: TGFBR2; conditions: read-out: apparent Kd; compound concentrations:100 nM and 1000 nM (sheet 'Samples'); n = 1
# [20] = compound concentrations:100 nM and 1000 nM (sheet 'Samples')
smiles,measurement,setting,value
COc1cc2ncn(-c3cc(OCCCc4ccccc4)c(C(N)=O)s3)c2cc1OC [GSK205189A],potency estimated from few doses,[1],720 nM
same,potency estimated from few doses,[2]; [20],697 nM
same,potency estimated from few doses,[3],636 nM
same,potency estimated from few doses,[4]; [20],39.9 nM
Cl.Cn1c(=O)c(Cc2ccc(F)cc2F)cc2cnc(NC3CCOCC3)nc21 [RO3308757-001],potency estimated from few doses,[5]; [20],1130 nM
same,potency estimated from few doses,[1],399 nM
same,potency estimated from few doses,[2]; [20],364 nM
same,potency estimated from few doses,[3],268 nM
same,potency estimated from few doses,[4]; [20],239 nM
same,potency estimated from few doses,[6]; [20],669 nM
CC(C)c1nc(-c2cccc(NS(=O)(=O)c3c(F)cccc3F)c2F)c(-c2ccnc(Nc3ccc(N4CCOCC4)nc3)n2)s1 [GSK2008607A],potency estimated from few doses,"[7]; compound concentrations: 100 nM and 1000 nM (sheet 'Samples'), CATDS: 2.5044910199505301E-2",721 nM
O=S(=O)(c1ccc(-c2ccnc3[nH]ccc23)cc1)N1CCCC1 [GSK846226A],potency estimated from few doses,[8],1690 nM
CC(=O)c1c(-c2ccncc2)[nH]c(-c2ccncc2)c1C [GW493036X],potency estimated from few doses,[9],2040 nM
same,potency estimated from few doses,[10]; [20],1110 nM
CNc1nccc(-c2c(-c3ccc(F)cc3)ncn2C2CCN(C)CC2)n1 [SB-222903],potency estimated from few doses,[7]; [20],1920 nM
same,potency estimated from few doses,[9],11.1 nM
same,potency estimated from few doses,[1],465 nM
same,potency estimated from few doses,[6]; [20],49 nM
same,potency estimated from few doses,[11],19.1 nM
Nc1nc(N)c2nc(-c3ccccc3)[nH]c2n1 [SKF-12778],potency estimated from few doses,[9],2130 nM
same,potency estimated from few doses,[11],1660 nM
CS(=O)(=O)Cc1ccc(Nc2nccc(-c3c(-c4cccc(NC(=O)c5c(F)cccc5F)c4)nn4ccccc34)n2)cc1 [GSK323543A],potency estimated from few doses,"[4]; compound concentrations: 100 nM and 1000 nM (sheet 'Samples'), CATDS: 6.1110797752593003E-2",1570 nM
same,potency estimated from few doses,"[6]; compound concentrations: 100 nM and 1000 nM (sheet 'Samples'), CATDS: 7.72685747843148E-2",870 nM
Cn1cc(-c2ccc3c(c2)CCN3C(=O)Cc2cc(F)cc(C(F)(F)F)c2)c2c(N)ncnc21 [GSK2635225A],potency estimated from few doses,"[12]; compound concentrations: 100 nM and 1000 nM (sheet 'Samples'), CATDS: 0.15894194998460401",902 nM
same,potency estimated from few doses,"[13]; compound concentrations: 100 nM and 1000 nM (sheet 'Samples'), CATDS: 0.457718684353002",139 nM
COc1cc2ncn(-c3cc(OCc4ccncc4)c(C(N)=O)s3)c2cc1OC [GSK336313A],potency estimated from few doses,[14],1230 nM
Cc1cc(O)cc(C)c1/C=C/c1cncc(-c2nn[nH]n2)c1.Cl [GW441806A],potency estimated from few doses,"[5]; compound concentrations: 100 nM and 1000 nM (sheet 'Samples'), CATDS: 4.6112446535010898E-2",1310 nM
CC(=O)N1CCN(c2ccc(Nc3nccc(-c4sc(C(C)C)nc4-c4cccc(NS(=O)(=O)c5cccc(Cl)c5)c4)n3)cn2)CC1 [GSK1660437A],potency estimated from few doses,"[7]; compound concentrations: 100 nM and 1000 nM (sheet 'Samples'), CATDS: 4.8956093582398198E-2",873 nM
same,potency estimated from few doses,"[12]; compound concentrations: 100 nM and 1000 nM (sheet 'Samples'), CATDS: 3.8253703176693299E-2",1690 nM
CN1CCN(Cc2ccc(-c3ccc4c(Nc5ccc(Oc6ccccn6)cc5)ccnc4c3)o2)CC1 [GW567140X],potency estimated from few doses,[15],2090 nM
Nc1ncc(-c2cn[nH]c2)c2scc(-c3ccc4c(c3)CCN4C(=O)Cc3ccccc3)c12 [GSK2593067A],potency estimated from few doses,"[12]; compound concentrations: 100 nM and 1000 nM (sheet 'Samples'), CATDS: 0.221714333862437",118 nM
same,potency estimated from few doses,"[16]; compound concentrations: 100 nM and 1000 nM (sheet 'Samples'), CATDS: 8.2420323237496707E-2",674 nM
same,potency estimated from few doses,"[13]; compound concentrations: 100 nM and 1000 nM (sheet 'Samples'), CATDS: 0.15776824540953199",196 nM
Cn1cc(C2=C(c3cn(CCCN/C(N)=N/[N+](=O)[O-])c4ccccc34)C(=O)NC2=O)c2ccccc21 [RO0318161-000],potency estimated from few doses,"[17]; compound concentrations: 100 nM and 1000 nM (sheet 'Samples'), CATDS: 0.37249947882966999",866 nM
Cn1cc(C2=C(c3cccc([N+](=O)[O-])c3)C(=O)NC2=O)c2ccccc21 [RO0317474-000],potency estimated from few doses,"[10]; compound concentrations: 100 nM and 1000 nM (sheet 'Samples'), CATDS: 0.12983117909003999",1960 nM
same,potency estimated from few doses,"[17]; compound concentrations: 100 nM and 1000 nM (sheet 'Samples'), CATDS: 0.221818886522231",628 nM
CC(=O)Nc1ccc2c(C3=C(c4cn(C)c5ccccc45)C(=O)NC3=O)cn(C)c2c1 [RO0317596-000],potency estimated from few doses,"[10]; compound concentrations: 100 nM and 1000 nM (sheet 'Samples'), CATDS: 0.111698981376187",1590 nM
same,potency estimated from few doses,"[17]; compound concentrations: 100 nM and 1000 nM (sheet 'Samples'), CATDS: 0.18147743783192199",554 nM
CCS(=O)(=O)c1ccc(OC)c(Nc2ncc(-c3cccc(F)c3)o2)c1 [GW621970X_KCGS],potency estimated from few doses,[18],1960 nM
COc1cc2ncn(-c3cc(OCc4sccc4Cl)c(C(N)=O)s3)c2cc1OC [GSK448459A],potency estimated from few doses,[16]; [20],30.8 nM
COc1cc(F)c(F)c(F)c1C(=O)c1cnc(NC2CCN(S(C)(=O)=O)CC2)nc1N [RO4600703-000],potency estimated from few doses,[10]; [20],426 nM
same,potency estimated from few doses,[17]; [20],501 nM
Cc1[nH]nc2c1N=C(c1ccccc1Cl)c1cc([N+](=O)[O-])ccc1N2 [RO0274406-000],potency estimated from few doses,"[17]; compound concentrations: 100 nM and 1000 nM (sheet 'Samples'), CATDS: 8.1891234484878103E-2",832 nM
NC(=O)c1cccnc1COc1cc(-c2ccc(N3CCOCC3)nc2)cc2ncccc12 [BI01125081],potency estimated from few doses,[12]; [20],1430 nM
same,potency estimated from few doses,[17]; [20],1680 nM
same,potency estimated from few doses,[13]; [20],126 nM
same,potency estimated from few doses,[19],1310 nM
COc1ccc(C2=C(c3cn(C)c4ccccc34)C(=O)NC2=O)cc1OC [RO3206363-000],potency estimated from few doses,"[12]; compound concentrations: 100 nM and 1000 nM (sheet 'Samples'), CATDS: 3.2513241063347201E-2",1710 nM
same,potency estimated from few doses,"[2]; compound concentrations: 100 nM and 1000 nM (sheet 'Samples'), CATDS: 3.4039918374270103E-2",1430 nM
same,potency estimated from few doses,"[10]; compound concentrations: 100 nM and 1000 nM (sheet 'Samples'), CATDS: 4.2100406306544602E-2",722 nM
same,potency estimated from few doses,"[13]; compound concentrations: 100 nM and 1000 nM (sheet 'Samples'), CATDS: 0.47573299908292999",9.3 nM

# Source: paper PMC11062922 (Nature Chemical Biology, 2023)
